Experimental findings from PubChem BioAssay are described below.

Each structure is given as a SMILES string. Inconclusive results are not listed. Calls of active or inactive are those of the source.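 The calls were made as follows, unless noted: active = binding below the plate cutoff, the plate median minus 3 SD, with a reading above zero; inconclusive = below the plate cutoff but reading exactly zero; inactive = the rest.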

By inhibition is commonly meant the change of the read-out against control, counted positive when it falls.

The nature of assay [1]: rapamycin-like changes in RPL19A-GFP expression – cell-based, S. cerevisiae, multiplex flow cytometry, primary screen (AID 1862; in the data active = percent of DMSO control GFP below about 86%;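 also: lower values mimic rapamycin by blocking the RPL19A rise seen in DMSO cells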). The following applies: S. cerevisiae RPL19A-GFP strain, flow cytometry fluorescence, 3 h; at 10 µM; stronger effect = lower value.
The nature of assay [2]: TOR pathway GLN3 branch reporter MEP2-GFP changes – S. cerevisiae, multiplex flow cytometry, primary screen (AID 1867;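 active = GFP response, as percent of the DMSO control, above the screen-wide mean plus 3 SD, about 139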;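 also: median GFP channel fluorescence of barcode-gated MEP2-GFP cells measured by flow cytometry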). The following applies: S. cerevisiae MEP2-GFP strain, 3 h, at 10 µM, stronger effect = higher value, 100% means same as DMSO wells.
The nature of assay [3]: TOR pathway RTG branch CIT2 reporter changes – S. cerevisiae, GFP fusion, multiplex flow cytometry, primary screen (AID 1870;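 active = percent response above a set limit, the screen-wide mean plus 3 SD, cut at about 130% in these data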;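 also: barcoded CIT2-GFP strain pooled with four other GFP strains with rapamycin as positive control; median GFP fluorescence per well over plate mean of DMSO wells so 100% = DMSO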). The following applies: S. cerevisiae CIT2-GFP expression, 3 h, at 10 µM, stronger effect = higher value. In general terms: In flow cytometry, cells or beads pass a laser one at a time.
Assay [4] can be described thus: TOR pathway LAP4-GFP level changes – S. cerevisiae, multiplex flow cytometry, primary screen (AID 1873;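 active = GFP signal, as percent of the solvent control, above the screen mean plus 3 SD, about 149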). The following applies: S. cerevisiae LAP4-GFP expression, 3 h, at 10 µM, stronger effect = higher value.
Assay [5] can be described thus: yeast AGP1-GFP level changes, GLN3 branch – cell-based, multiplex flow cytometry, S. cerevisiae, primary screen (AID 1887;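 active = GFP signal above the screen-wide mean plus 3 SD, that is over about 124.5% of the solvent control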;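 also: AGP1-GFP fusion strain of S. cerevisiae within a five-strain barcoded multiplex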). The following applies: 3 h, at 10 µM, stronger effect = higher value.
Assay [6] in a line: reduced mouse 2C T cell binding to pMHC/ICAM-1 vesicles – MLPCN validation set, flow cytometry, LFA-1/ICAM-1 modulator project, pilot screen (AID 2523;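 active = response below a set limit, under 55% cells CD8-positive and vesicle-bound, and CD8 cells' 90th-percentile brightness under 279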;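 as to vesicle binding response: mean PE anti-B7-1 fluorescence of CD8+ cells relative to row control; 100% = QL9-loaded vesicles with DMSO vehicle in the same plate row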). The following applies: 2C mouse CD8+ T cells, at 7 µM, stronger effect = lower value; double positive events: measured here: CD8+/vesicle+ event percentage.
Assay [7] deals with Integrin beta-1 (Homo sapiens) + Integrin alpha-4 (Homo sapiens) (UniProt P13612+P05556). Kind of assay: alpha4beta1 integrin LIBS antibody binding reduction – U937 cells, HUTS-21 mAb, flow cytometry, validation set, VLA-4 allosteric modulator project, pilot screen (AID 2674;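 active = inhibition above 50%, about 3 SD of the validation set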;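 also: antibody binding induced by the VLA-4 ligand LDV present at three times its Kd; 0% = LDV ligand with antibody and no compound and 100% = antibody without LDV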). The following applies: HUTS-21 LIBS mAb binding, at 6.7 µM, stronger effect = higher value, binding induced by LDV ligand.

Assay [8] can be described thus: calorie-restriction mimetic ROS inhibitors, yeast – validation compound set, pilot screen (AID 2706;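 active = superoxide response below 65% of plate, a cut near 3 SD across the whole screen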;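 also: yeast exposed to compound for one week at 30 degrees C before staining; 100% = mean of all compound wells on the same plate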). The following applies: S. cerevisiae aging, superoxide DHE fluorescence; at 10 µM; stronger effect = lower value.
Assay [9] addresses Beta-adrenergic receptor kinase 1 (Homo sapiens) (UniProt P25098). Kind of assay: GRK2 binders displacing RNA aptamer, biochemical, validation, human GRK2, bead flow cytometry (AID 488806;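 active = aptamer binding inhibition above 30%, about 3 SD of noise from non-fluorescent compounds; inactive = inhibition at or below 30%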). The following applies: bead-bound GRK2, FAM-aptamer displacement, at 10 µM, stronger effect = higher value.
The target of assay [10] is Beta-2 adrenergic receptor (Homo sapiens) (UniProt P07550). The assay can be described thus: agonist-induced loss of surface beta2AR – cell-based, FAP fluorogen, flow cytometry, validation set, pilot screen (AID 504459;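 active = percent response above 42, roughly 3 SD of non-fluorescent test compounds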;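 also: agonist-driven loss of surface beta2AR via internalization measured by FAP dye flow cytometry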). The following applies: Am2.2-beta2AR cells, at 10 µM, stronger effect = higher value.
Assay [11] deals with AP-2 complex subunit beta (Homo sapiens) (UniProt P63010). Kind of assay: beta-arrestin/AP2 interaction blockers – biochemical, validation set, GST-AP2 beads, flow cytometry, pilot screen (AID 504541;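 active = inhibition above 54%, about 3 SD of non-fluorescent compounds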;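 also: AP2 carries R879A mutation and is captured from E. coli lysate; bead-bound FITC arrestin peptide fluorescence measuring arrestin peptide binding to AP2; 0% = DMSO wells and 100% = excess unlabeled arrestin peptide control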). The following applies: FITC arrestin peptide, at 10 µM, stronger effect = higher value, AP2 beta2 appendage fragment, R879A mutant.
Assay [12] in a line: cytosolic pH regulators acting via V-ATPase – S. cerevisiae, pHLuorin, HTS validation (AID 504600; in the data active = response above about 15%;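 also: plate controls were DMSO for no effect and reference compound for full effect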). The following applies: V-ATPase proton transport, at 10 µM, stronger effect = higher value.
Assay [13] relates to anti-desmoglein-3 scFv antibody binding to human DSG3. The assay can be described thus: blockers of pathogenic pemphigus antibody–desmoglein-3 binding – biochemical, validation compound set, bead-based, flow cytometry, pilot screen (AID 588368).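 Also: signal is the median channel fluorescence of bead-bound GFP antibody.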 The following applies: Protein G beads, DSG3-Fc, scFv-GFP binding, at 10 µM, stronger effect = lower value.
The nature of assay [14]: Nile Red efflux blockade in pump-expressing yeast – validation compound set, multiplex, phenotypic, pilot screen (AID 588506;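 active = efflux inhibition above 0.42, the validation set average plus 4 SD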;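 also: Nile Red retained in cells so higher fluorescence means more efflux inhibition; 0 = negative control wells and 1 = enniatin B 25 µM full block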). The following applies: S. cerevisiae pump-expressing triplex, Nile Red efflux flow cytometry; at 10 µM; stronger effect = higher value; the pumps come from Candida albicans.
Assay [15] concerns the target ATP-binding cassette sub-family B member 6 (Homo sapiens) (UniProt Q9NP58). The assay can be described thus: blockers of ABCB6-driven porphyrin uptake – K562-ABCB6 cells, flow cytometry, validation set, pilot screen (AID 588550;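 active = inhibition above the screen-wide mean plus 3 SD, about 51%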;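 also: 0% = DMSO wells and 100% = benzethonium chloride 70 µM positive control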). The following applies: K562-ABCB6 porphyrin accumulation, 1 h, at 10 µM, stronger effect = higher value.
Assay [16] in a line: AML differentiation inducers, ER-HoxA9 marrow cells – cell-based, GFP/MAC1 double positive, flow cytometry, validation set, primary screen (AID 588685;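 active = differentiation response of at least 50%, scaled between solvent and reference control, from cells with both markers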;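 also: compound exposure lasts four days before antibody staining and flow analysis; 0% = DMSO wells and 100% = 5 µM fulvestrant positive control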). The following applies: stronger effect = higher value, normalized: vehicle 0, fulvestrant 100.

Integrin beta-1 (Homo sapiens) + Integrin alpha-4 (Homo sapiens), sequence (P05556 whole entry, looked up): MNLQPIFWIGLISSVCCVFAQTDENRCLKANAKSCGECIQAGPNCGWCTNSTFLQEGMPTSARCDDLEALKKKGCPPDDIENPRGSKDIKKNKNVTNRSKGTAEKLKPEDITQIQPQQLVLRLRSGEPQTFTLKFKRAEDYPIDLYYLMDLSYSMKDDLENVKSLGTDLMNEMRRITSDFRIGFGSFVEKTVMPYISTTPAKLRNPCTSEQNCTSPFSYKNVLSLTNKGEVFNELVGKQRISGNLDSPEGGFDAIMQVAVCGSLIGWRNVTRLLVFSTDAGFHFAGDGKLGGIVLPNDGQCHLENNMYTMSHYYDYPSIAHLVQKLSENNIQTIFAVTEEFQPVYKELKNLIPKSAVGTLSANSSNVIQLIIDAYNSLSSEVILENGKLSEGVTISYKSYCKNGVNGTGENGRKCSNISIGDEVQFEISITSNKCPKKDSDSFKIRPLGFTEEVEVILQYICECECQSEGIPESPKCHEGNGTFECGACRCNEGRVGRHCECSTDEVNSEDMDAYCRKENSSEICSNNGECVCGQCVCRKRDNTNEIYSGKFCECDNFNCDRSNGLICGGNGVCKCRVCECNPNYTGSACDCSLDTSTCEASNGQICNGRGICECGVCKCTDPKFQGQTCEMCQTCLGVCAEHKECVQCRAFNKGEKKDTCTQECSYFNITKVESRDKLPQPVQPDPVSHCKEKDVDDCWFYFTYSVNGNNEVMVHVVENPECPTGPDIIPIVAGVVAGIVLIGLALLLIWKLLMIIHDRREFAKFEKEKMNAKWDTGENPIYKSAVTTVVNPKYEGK
Integrin beta-1 (Homo sapiens) + Integrin alpha-4 (Homo sapiens), sequence (P13612 whole entry, looked up): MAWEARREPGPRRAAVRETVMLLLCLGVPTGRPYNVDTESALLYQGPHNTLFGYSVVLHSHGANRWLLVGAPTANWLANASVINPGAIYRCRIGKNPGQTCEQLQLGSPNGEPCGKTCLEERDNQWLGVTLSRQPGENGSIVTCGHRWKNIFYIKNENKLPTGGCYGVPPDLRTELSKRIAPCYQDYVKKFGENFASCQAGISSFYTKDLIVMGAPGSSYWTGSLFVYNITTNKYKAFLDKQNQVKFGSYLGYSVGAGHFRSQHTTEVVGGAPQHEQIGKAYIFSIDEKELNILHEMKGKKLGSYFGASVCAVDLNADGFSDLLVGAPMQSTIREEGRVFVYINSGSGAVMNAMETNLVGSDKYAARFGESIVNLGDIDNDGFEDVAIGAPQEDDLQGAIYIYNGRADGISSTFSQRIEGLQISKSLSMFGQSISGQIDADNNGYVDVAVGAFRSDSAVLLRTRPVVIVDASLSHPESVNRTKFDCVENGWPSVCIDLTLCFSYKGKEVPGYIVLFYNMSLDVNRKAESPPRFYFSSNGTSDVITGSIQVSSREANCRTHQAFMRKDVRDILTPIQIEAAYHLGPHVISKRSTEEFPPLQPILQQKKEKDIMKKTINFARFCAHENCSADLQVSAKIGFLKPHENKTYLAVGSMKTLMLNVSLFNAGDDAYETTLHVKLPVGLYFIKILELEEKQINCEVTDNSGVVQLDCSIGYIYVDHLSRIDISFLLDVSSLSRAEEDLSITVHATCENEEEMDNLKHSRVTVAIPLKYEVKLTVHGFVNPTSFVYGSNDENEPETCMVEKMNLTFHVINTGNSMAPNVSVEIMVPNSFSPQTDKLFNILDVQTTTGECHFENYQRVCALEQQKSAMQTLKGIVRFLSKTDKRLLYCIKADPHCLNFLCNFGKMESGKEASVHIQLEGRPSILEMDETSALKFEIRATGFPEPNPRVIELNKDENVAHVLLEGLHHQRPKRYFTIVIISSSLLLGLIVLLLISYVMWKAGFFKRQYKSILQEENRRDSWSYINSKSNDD
Beta-2 adrenergic receptor (Homo sapiens), sequence (P07550 whole entry, looked up): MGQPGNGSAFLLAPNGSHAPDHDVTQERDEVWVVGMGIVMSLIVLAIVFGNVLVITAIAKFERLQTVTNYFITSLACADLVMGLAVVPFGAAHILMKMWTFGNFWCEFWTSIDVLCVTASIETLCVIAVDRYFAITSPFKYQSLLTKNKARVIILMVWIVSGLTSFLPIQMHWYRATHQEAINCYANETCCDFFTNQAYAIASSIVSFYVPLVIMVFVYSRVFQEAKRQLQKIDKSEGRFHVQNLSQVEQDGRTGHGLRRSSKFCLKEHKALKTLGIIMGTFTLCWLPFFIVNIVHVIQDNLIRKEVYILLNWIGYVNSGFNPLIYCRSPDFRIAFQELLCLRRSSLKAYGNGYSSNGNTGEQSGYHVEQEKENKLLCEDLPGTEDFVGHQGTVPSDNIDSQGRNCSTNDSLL
ATP-binding cassette sub-family B member 6 (Homo sapiens), sequence (Q9NP58 whole entry, looked up): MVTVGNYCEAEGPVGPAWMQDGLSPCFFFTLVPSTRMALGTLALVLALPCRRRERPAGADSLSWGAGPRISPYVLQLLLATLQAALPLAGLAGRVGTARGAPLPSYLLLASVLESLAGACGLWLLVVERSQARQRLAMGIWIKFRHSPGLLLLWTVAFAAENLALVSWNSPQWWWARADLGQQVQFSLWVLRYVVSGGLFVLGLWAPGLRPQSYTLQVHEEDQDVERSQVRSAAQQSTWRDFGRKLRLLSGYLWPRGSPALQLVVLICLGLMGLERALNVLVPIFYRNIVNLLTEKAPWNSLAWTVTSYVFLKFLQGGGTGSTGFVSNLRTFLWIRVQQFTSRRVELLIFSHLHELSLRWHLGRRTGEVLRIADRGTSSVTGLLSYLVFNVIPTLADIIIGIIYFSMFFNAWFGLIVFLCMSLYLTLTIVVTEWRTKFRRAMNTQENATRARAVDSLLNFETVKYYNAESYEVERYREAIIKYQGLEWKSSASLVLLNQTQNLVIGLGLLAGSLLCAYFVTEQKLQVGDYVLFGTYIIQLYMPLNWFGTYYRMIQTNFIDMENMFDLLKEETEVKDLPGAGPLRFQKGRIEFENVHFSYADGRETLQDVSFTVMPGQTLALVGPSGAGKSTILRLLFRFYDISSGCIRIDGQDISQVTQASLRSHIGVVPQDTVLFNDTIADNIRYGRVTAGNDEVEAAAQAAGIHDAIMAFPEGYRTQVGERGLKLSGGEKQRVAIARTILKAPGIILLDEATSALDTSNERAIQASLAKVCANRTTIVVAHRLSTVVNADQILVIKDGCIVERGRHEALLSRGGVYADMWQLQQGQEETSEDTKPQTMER
AP-2 complex subunit beta (Homo sapiens), sequence (P63010 whole entry, looked up, the tested form may be a part, one chain of several): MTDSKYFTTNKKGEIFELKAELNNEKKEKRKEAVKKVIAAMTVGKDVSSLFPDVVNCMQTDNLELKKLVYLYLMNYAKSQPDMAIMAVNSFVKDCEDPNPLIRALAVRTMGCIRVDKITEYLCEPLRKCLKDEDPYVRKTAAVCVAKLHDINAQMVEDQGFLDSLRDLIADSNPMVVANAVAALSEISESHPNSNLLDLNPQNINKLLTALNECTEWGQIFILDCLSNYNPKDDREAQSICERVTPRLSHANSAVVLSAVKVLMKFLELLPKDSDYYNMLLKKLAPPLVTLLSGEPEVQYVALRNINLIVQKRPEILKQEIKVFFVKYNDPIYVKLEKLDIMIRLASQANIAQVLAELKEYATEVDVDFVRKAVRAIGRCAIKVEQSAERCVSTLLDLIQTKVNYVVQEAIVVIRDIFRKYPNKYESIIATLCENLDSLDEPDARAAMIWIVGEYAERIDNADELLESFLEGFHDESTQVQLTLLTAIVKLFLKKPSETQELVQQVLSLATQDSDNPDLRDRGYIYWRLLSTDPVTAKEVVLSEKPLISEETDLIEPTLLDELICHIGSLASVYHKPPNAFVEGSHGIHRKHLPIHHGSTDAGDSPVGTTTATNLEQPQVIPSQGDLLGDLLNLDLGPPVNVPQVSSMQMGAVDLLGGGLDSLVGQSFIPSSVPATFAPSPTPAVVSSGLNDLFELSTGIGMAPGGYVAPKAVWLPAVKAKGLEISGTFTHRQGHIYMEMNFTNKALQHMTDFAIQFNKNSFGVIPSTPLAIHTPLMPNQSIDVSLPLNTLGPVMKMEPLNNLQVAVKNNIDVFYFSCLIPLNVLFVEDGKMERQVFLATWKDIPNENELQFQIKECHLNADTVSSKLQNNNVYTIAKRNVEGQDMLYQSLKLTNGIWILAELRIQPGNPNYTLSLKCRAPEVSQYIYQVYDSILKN
Beta-adrenergic receptor kinase 1 (Homo sapiens), sequence (P25098 whole entry, looked up): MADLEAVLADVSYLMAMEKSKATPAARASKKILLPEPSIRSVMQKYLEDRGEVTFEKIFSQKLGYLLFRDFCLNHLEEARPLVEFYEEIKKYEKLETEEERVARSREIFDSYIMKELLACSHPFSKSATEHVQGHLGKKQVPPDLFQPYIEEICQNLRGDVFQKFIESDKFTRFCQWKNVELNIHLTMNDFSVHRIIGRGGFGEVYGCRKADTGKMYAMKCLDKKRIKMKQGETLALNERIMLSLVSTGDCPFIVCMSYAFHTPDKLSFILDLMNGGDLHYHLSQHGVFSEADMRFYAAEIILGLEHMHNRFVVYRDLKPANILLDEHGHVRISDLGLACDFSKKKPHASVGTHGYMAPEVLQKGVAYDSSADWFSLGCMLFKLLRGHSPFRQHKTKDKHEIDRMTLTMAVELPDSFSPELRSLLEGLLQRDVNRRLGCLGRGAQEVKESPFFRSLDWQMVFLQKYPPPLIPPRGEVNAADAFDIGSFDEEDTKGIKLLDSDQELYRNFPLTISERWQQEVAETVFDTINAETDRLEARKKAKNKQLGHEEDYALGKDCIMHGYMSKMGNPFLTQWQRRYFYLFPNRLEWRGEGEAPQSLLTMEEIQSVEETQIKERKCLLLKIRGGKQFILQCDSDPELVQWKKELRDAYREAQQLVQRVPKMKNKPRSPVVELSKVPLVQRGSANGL

Consider `CC(C)C12CN3CC(C(C)C)(CN(C1)C31C(=O)Nc3ccccc31)C2=O` (stereo not drawn), for which the percent of DMSO control GFP in assay [1] was 106% (inactive). For the same compound, the GFP response vs DMSO was 98.7% (inactive) in assay [2] and 101% (inactive) in [4]. In addition, the percent response of DMSO control in assay [3] was 99.7% (inactive). The GFP response, % of DMSO in assay [5] is 98% (inactive). This compound also registered a double positive events in assay [6] of 66.4%. Further, the vesicle binding response in [6] was 190% (inactive). Besides, the inhibition in [7] is 1.59% (inactive); in assay [11] it was -3.03% (inactive); in assay [15] it was 8% (inactive). Also, in assay [8], the superoxide response (% of plate) was 110% (inactive). Moreover, the aptamer binding inhibition in assay [9] is 3% (inactive). In addition, the response in [10] was 9.28% (inactive); in assay [12], -0.51% (inactive). In assay [13], the binding (% of control) is 103% (inactive). Also, the efflux inhibition (fraction of control) in assay [14] is 0 (inactive). The differentiation response in [16] was -11.9% (inactive).
Take `O=C(CCc1c[nH]c2ccccc12)NCc1ccco1`: the percent of DMSO control GFP in assay [1] is 102% (inactive). Moreover, the GFP response vs DMSO was 106% (inactive) in [2] and 109% (inactive) in [4]. The percent response of DMSO control in assay [3] was 93.8% (inactive). In assay [5], the GFP response, % of DMSO is 106% (inactive). The same compound displayed a double positive events in assay [6] of 63%. For the same compound, in [6], the vesicle binding response is 201% (inactive). Further, the inhibition in assay [7] was 3.99% (inactive); in assay [11], 33.1% (inactive); in [15], 5% (inactive). Moreover, the superoxide response (% of plate) in assay [8] was 98.4% (inactive). Also, the aptamer binding inhibition in assay [9] is -3% (inactive). Besides, the values for the response in assay [10] and in [12] were -21.7% (inactive) and 1.49% (inactive), respectively. Further, the binding (% of control) in assay [13] is 103% (inactive). Moreover, the efflux inhibition (fraction of control) in [14] is 0.04 (inactive). Further, the differentiation response in assay [16] is 0.92% (inactive).
For the compound `CC1(C)C(=O)OC(C(=O)c2ccc(Cl)cc2)C(C)(C)C1=O` (stereo not drawn), in [1], the percent of DMSO control GFP was 103% (inactive). Further, the GFP response vs DMSO in [2] was 90.9% (inactive); in [4], 97.3% (inactive). The percent response of DMSO control in [3] is 107% (inactive). The GFP response, % of DMSO in assay [5] is 103% (inactive). Further, the double positive events in assay [6] was 66.1%. Besides, in assay [6], the vesicle binding response is 261% (inactive). Moreover, the inhibition in [7] is -11.9% (inactive); in assay [11], -10.6% (inactive); in assay [15] it was -4% (inactive). In addition, the superoxide response (% of plate) in assay [8] is 104% (inactive). Further, the aptamer binding inhibition in assay [9] is 2% (inactive). Moreover, the response in assay [10] is -5.23% (inactive); in assay [12] it was -4.25% (inactive). The binding (% of control) in assay [13] was 99.3% (inactive). Besides, in assay [14], the efflux inhibition (fraction of control) is -0.01 (inactive). In addition, the differentiation response in [16] is -4.64% (inactive).
For `Cn1c(SCC(=O)c2ccccc2)nnc1-c1ccncc1`, the percent of DMSO control GFP in assay [1] was 99% (inactive). Further, the GFP response vs DMSO in [2] was 103% (inactive); in assay [4], 112% (inactive). Also, the percent response of DMSO control in assay [3] was 99.6% (inactive). The GFP response, % of DMSO in assay [5] is 107% (inactive). Also, in assay [6], the double positive events was 61.9%. In addition, the vesicle binding response in assay [6] was 157% (inactive). In addition, the inhibition in [7] is 0.59% (inactive); in assay [11], 4.51% (inactive); in [15], 2% (inactive). Moreover, the superoxide response (% of plate) in assay [8] is 105% (inactive). The aptamer binding inhibition in assay [9] is 6% (inactive). For the same compound, the response in assay [10] was -27.9% (inactive); in assay [12], -4.48% (inactive). Besides, in [13], the binding (% of control) is 99.2% (inactive). The efflux inhibition (fraction of control) in [14] is -0.04 (inactive). For the same compound, the differentiation response in assay [16] is 0.92% (inactive).
